# Records with an inconclusive call do not appear. Calls of active or inactive are those of the source. Unless noted, calls come from the whole dose curve; as a rule, active = well fitted curve in the direction sought with a large enough effect; inconclusive = small, poorly fitted or top-dose-only effect, or another doubt; inactive = no such curve, though single readings can be large; an effect the other way counts as inactive or inconclusive.
# How the values were obtained:
# [1] = target: Catechol O-methyltransferase (Homo sapiens) (UniProt P21964); test: Confirmatory Screen for Target Class Profiling of Small Molecule Inhibitors of Methyltransferases (AID 1745852; calls by dose curve; for activity change, negative = inhibition: % is set by controls: 0 for no effect and ±100 for the full control effect); conditions: MTase-Glo luminescence, SAH detection, recombinant enzyme; measured here: COMT max response; stronger effect = lower value
# [2] = target: Guanidinoacetate N-methyltransferase (Homo sapiens) (UniProt Q14353); test: as above; conditions: MTase-Glo luminescence, SAH detection, recombinant enzyme; activity change, negative = inhibition: at 57.3 µM (top of the series) unless noted; series mostly up to 57.3 µM
# [3] = target: Nicotinamide N-methyltransferase (Homo sapiens) (UniProt P40261); test: as above; conditions: MTase-Glo luminescence, SAH detection, recombinant enzyme; measured here: NNMT max response; stronger effect = lower value
# [4] = target: Phenylethanolamine N-methyltransferase (Homo sapiens) (UniProt P11086); test: as above; conditions: MTase-Glo luminescence, SAH detection, recombinant enzyme; measured here: PNMT max response; stronger effect = lower value
# [5] = Counterscreen for APE1 Inhibitors: Fluorescent Dye Displacement Validation Assay (AID 1707); conditions: fluorescent dye displacement from DNA; series mostly up to 57.1 µM;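 note: plate controls were ThO with dsDNA and no compound for no effect and ThO without dsDNA for full effect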
# In short: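 Thiazole Orange displacement from dsDNA: 250 nM ThO with 50 nM TAMRA-labelled abasic-site (tetrahydrofuran) duplex in 50 mM Tris-HCl pH7.5, 50mM NaCl, 2 mM MgCl2, 0.01% Tween-20. Loss of endpoint fluorescence (ex 480 nm, em 540 nm) flags DNA binders.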
# [6] = qHTS for differential inhibitors of proliferation of Plasmodium falciparum line GB4 (AID 1816); conditions: Potency: Plasmodium falciparum GB4 proliferation inhibition; series mostly up to 28.7 µM;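 note: potency is the fitted concentration of half-maximal effect; parasite growth measured after 72 h incubation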
# [7] = qHTS for differential inhibitors of proliferation of Plasmodium falciparum line 3D7 (AID 1876); note: potency is the fitted concentration of half-maximal effect; conditions: P. falciparum 3D7 proliferation inhibition; series mostly up to 28.7 µM
# [8] = qHTS for differential inhibitors of proliferation of Plasmodium falciparum line Dd2 (AID 1882); conditions: Potency: Plasmodium falciparum Dd2 proliferation inhibition; series mostly up to 28.7 µM;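 note: plate controls were DMSO vehicle for no effect and 0.29 µM artemisinin for full effect; nearly all actives have a fitted effect of over 65% in size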
# In short: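 Dd2-infected erythrocytes (0.3% parasitemia, 2.5% hematocrit final) incubated with compound 72 h at 37 C, 5% CO2; lysed with saponin/Triton buffer containing SYBR Green I, incubated overnight in the dark, then read by fluorescence (485/535 nm). Normalized to 0.29 uM artemisinin and DMSO.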
# [9] = target: Ferritin light chain (Equus caballus) (UniProt P02791); test: qHTS Validation Assay for Identification of Novel General Anesthetics (AID 2323); conditions: horse apoferritin, anesthetic-site fluorescent probe displacement; series mostly up to 76.9 µM; note: % is set by controls: 0 for no effect and ±100 for the full control effect
# In short: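 Normalized fluorescence response, scaled between free 1-AMA and 1-AMA/apoferritin complex, fitted to a four-parameter Hill equation for concentration-effect values. Binding mix: 10 uM horse-spleen apoferritin, 50% saturated 1-AMA in PBS; read 380/535 nm after 10 min.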
# [10] = target: ATP-dependent DNA helicase Q1 (Homo sapiens) (UniProt P46063); test: qHTS Validation Assay for Inhibitors of RecQ-Like Dna Helicase 1 (RECQ1) (AID 2353); conditions: recombinant RECQ1 helicase DNA unwinding assay; series mostly up to 25.6 µM;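 note: plate controls were DMSO vehicle for no effect and enzyme-free control for full effect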
# In short: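 50 nM RECQ1T1 preincubated 15 min with compound in Tris pH 8.0 buffer with MgCl2, DTT, Tween-20 and 2.5 ug/ml poly(dI-dC); started with 200 nM TAMRA/BHQ-2 forked duplex and 2 mM ATP. Unwinding read as fluorescence (525/598 nm), two reads 2 h apart.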
# [11] = Quantitative high throughput screen for delayed death inhibitors of the malarial parasite plastid, 96 hour incubation (AID 488745); conditions: Plasmodium falciparum growth; series mostly up to 28.7 µM; note: potency is the fitted concentration of half-maximal effect; nearly all actives have a fitted effect of over 70% in size
# In short: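 Infected erythrocytes were added to compound in Albumax-supplemented RPMI 1640 at 0.1% parasitemia and 2% hematocrit (final), incubated 96 h at 37 C under 5% CO2, then luciferase reagent was added and luminescence measured.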
# [12] = target: Transient receptor potential cation channel subfamily V member 1 (Homo sapiens) (UniProt Q8NER1); test: HTS Assay for Compounds that Act as Enhancers of the Vanilloid Receptor 1 (AID 488979); conditions: TRPV1-expressing cells, enhancer of channel activity, stimulated with capsaicin at EC20; series mostly up to 41.7 µM; note: 0% is about no effect
# In short: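 Calcium influx kinetics via Fluo-8 (480/520 nm) in TRPV1-expressing cells, 2000/well cultured overnight at 35.5C. Compound-alone read 3 min (agonist phase), followed by EC20 capsaicin challenge for 2 min (enhancer phase).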
# [13] = target: Thyrotropin receptor (Homo sapiens) (UniProt P16473); test: qHTS Assay for Antagonists of the Thyroid Stimulating Hormone Receptor (AID 488980); conditions: TSHR-expressing cells, cAMP antagonist read-out; series mostly up to 57.5 µM; note: 0% is about no effect
# In short: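 Inhibition of TSH-stimulated cAMP accumulation was quantified by homogeneous time-resolved FRET in TSHR-transfected HEK293 cells. Agonist: TSH, 4 nM final (EC80).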
# [14] = target: Thyrotropin-releasing hormone receptor (Homo sapiens) (UniProt P34981); test: qHTS for Small Molecule Agonists and Allosteric Enhancers of Human TRH Receptor: Validation Screen for Agonists (AID 493127;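 active = calcium activation more than 3 SD above the typical response in the agonist read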;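 note: intracellular calcium rise by fluo-8 fluorescence before TRH EC20 addition; 0% is about no effect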); conditions: TRH receptor agonist cell assay; at 2 µM; stronger effect = higher value
# In short: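 Cells 2000/well, 10% FCS, 18 h 33.5C/5% CO2 → fluo-8 Ca dye, RT 30 min–1.5 h → FDSS baseline 10 × 1 s → compound added → 230 cycles (1 s/cycle) agonist mode. TRH controls.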
# [15] = target: Galactokinase (Homo sapiens) (UniProt P51570); test: qHTS Validation Assay for Inhibitors of Human Galactokinase (GALK) (AID 493189); conditions: purified human GALK enzyme activity, qHTS 7-point titration; series mostly up to 57.5 µM; note: 0% is about no effect
# In short: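 Enzyme activity is inferred from ATP consumption: human GALK phosphorylates galactose (100 uM) using 35 uM ATP for 1 h at room temperature, and luciferase-based Kinase-Glo Plus reports unconsumed ATP.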
# [16] = Validation screen for small molecules that induce DNA re-replication in SW480 colon adenocarcinoma cells (AID 504364); conditions: DNA re-replication phenotype (high-content imaging); series mostly up to 46.1 µM; note: 0% is about no effect
# In short: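 250 cells/well; compound pinned in; 48 hr, 37 C, 5% CO2; Hoechst added, 40 min; nuclear fluorescence imaged, 405 ex / 500-530 em; re-replication scored as increase in high-intensity nuclei.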
# [17] = target: Voltage-gated inwardly rectifying potassium channel KCNH2 (Homo sapiens) (UniProt Q12809); test: qHTS Assay for Small Molecule Inhibitors of the Human hERG Channel Activity (AID 588834); conditions: U2OS BacMam hERG, FluxOR thallium flux fluorescence; series mostly up to 92.2 µM;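 note: top concentration of the series differs between compounds; % is set by controls: 0 for no effect and ±100 for the full control effect; lower thallium flux fluorescence means stronger hERG block; nearly all actives have a fitted effect of over 50% in size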
# In short: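 Blockade is seen as reduced FluxOR thallium-flux fluorescence in U2OS cells expressing hERG from a BacMam construct, in Opti-MEM with 2% FCS. Concentration-response data fitted to the Hill equation for AC50.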
# Chain of Phenylethanolamine N-methyltransferase (Homo sapiens) (P11086 whole entry, looked up): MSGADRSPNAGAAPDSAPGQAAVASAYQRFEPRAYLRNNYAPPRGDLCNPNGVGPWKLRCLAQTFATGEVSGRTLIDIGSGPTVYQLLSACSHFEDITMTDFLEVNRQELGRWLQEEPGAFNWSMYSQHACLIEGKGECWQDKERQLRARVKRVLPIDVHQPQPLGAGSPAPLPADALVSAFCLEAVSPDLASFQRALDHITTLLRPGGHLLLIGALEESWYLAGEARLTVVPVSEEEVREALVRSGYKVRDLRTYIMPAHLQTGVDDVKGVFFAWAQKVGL
# Chain of Catechol O-methyltransferase (Homo sapiens) (P21964 whole entry, looked up): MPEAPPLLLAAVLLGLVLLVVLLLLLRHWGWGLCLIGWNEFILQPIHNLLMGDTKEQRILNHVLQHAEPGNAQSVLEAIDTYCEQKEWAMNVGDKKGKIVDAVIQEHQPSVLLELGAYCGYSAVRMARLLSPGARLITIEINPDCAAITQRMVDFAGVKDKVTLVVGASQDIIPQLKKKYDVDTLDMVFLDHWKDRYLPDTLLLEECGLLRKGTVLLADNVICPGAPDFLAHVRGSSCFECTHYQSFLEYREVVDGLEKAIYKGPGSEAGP
# Chain of Nicotinamide N-methyltransferase (Homo sapiens) (P40261 whole entry, looked up): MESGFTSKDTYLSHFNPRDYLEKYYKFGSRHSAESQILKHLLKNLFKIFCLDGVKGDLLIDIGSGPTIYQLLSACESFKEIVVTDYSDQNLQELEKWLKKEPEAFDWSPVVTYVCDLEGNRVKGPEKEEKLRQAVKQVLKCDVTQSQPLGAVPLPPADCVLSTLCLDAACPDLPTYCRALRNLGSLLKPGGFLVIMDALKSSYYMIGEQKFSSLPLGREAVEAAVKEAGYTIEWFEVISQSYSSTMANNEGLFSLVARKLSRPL
# Chain of Thyrotropin receptor (Homo sapiens) (P16473 whole entry, looked up): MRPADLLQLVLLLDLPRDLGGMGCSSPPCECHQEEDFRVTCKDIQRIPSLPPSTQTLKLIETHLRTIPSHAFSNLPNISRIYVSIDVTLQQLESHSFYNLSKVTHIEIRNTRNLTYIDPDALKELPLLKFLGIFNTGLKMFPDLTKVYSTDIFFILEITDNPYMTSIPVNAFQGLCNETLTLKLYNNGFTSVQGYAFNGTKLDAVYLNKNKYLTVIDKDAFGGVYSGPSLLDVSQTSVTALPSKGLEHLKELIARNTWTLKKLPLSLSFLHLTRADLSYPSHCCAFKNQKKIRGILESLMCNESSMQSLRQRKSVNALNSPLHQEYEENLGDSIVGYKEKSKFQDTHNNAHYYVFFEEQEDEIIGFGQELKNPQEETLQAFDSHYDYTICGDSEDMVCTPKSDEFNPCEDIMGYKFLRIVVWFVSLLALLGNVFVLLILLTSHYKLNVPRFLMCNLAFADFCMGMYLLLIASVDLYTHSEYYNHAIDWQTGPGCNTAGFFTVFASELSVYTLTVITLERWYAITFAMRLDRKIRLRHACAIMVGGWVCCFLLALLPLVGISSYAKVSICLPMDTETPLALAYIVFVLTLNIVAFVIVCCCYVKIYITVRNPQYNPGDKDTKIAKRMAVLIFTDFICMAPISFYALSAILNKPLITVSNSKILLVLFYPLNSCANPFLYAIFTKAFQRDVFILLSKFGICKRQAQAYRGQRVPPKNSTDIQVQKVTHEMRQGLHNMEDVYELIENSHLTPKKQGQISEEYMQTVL
# Chain of Voltage-gated inwardly rectifying potassium channel KCNH2 (Homo sapiens) (Q12809 whole entry, looked up): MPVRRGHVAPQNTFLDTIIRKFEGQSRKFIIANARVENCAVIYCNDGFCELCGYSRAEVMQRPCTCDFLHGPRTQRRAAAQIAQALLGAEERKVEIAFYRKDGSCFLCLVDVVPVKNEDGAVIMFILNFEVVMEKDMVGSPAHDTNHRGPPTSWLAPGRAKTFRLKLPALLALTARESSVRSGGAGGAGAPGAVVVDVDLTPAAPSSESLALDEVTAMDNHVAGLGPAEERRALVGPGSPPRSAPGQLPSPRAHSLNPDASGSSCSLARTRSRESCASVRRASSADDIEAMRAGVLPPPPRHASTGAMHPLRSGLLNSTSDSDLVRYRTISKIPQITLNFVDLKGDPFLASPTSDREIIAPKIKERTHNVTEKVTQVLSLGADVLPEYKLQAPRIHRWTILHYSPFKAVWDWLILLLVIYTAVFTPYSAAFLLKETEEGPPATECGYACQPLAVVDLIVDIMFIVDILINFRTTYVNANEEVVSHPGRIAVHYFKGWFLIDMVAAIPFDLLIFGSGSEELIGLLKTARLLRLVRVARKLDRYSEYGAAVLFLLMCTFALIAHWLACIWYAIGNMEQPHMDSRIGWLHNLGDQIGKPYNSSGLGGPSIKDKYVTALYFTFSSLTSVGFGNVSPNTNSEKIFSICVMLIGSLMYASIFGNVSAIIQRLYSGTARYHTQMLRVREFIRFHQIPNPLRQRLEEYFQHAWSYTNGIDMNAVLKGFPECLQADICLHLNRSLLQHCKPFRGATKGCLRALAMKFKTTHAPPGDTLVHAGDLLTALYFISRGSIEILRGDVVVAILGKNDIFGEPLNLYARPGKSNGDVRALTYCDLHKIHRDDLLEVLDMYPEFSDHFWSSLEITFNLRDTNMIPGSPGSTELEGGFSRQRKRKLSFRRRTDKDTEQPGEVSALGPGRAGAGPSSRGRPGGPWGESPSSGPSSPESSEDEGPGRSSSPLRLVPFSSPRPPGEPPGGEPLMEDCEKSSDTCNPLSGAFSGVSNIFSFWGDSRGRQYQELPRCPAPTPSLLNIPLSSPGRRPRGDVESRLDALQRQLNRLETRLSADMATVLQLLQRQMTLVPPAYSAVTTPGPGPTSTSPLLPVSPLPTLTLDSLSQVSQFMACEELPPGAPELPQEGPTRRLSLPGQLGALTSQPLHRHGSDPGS
# Chain of ATP-dependent DNA helicase Q1 (Homo sapiens) (P46063 whole entry, looked up): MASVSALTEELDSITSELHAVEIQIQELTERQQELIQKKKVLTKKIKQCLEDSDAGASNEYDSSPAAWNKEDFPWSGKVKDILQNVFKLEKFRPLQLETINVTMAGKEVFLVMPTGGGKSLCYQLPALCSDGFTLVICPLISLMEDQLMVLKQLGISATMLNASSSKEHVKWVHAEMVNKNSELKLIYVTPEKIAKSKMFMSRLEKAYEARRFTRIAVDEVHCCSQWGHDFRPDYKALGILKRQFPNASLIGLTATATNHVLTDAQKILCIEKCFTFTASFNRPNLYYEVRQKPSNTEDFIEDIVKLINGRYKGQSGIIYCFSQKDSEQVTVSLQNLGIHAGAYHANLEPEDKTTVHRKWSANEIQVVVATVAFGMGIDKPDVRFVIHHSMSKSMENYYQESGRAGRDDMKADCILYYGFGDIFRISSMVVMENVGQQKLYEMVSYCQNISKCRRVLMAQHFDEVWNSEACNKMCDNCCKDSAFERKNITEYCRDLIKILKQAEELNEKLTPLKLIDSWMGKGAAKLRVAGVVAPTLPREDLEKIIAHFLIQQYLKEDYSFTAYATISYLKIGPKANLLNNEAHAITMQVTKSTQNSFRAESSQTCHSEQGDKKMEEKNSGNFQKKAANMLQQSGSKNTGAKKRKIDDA
# Chain of Ferritin light chain (Equus caballus) (P02791 2-175 limits assumed): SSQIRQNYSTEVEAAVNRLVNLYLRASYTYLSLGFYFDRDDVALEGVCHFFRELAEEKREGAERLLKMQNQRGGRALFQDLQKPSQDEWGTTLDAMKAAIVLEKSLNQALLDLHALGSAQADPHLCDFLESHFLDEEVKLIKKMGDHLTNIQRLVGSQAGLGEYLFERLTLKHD
# Chain of Thyrotropin-releasing hormone receptor (Homo sapiens) (P34981 whole entry, looked up): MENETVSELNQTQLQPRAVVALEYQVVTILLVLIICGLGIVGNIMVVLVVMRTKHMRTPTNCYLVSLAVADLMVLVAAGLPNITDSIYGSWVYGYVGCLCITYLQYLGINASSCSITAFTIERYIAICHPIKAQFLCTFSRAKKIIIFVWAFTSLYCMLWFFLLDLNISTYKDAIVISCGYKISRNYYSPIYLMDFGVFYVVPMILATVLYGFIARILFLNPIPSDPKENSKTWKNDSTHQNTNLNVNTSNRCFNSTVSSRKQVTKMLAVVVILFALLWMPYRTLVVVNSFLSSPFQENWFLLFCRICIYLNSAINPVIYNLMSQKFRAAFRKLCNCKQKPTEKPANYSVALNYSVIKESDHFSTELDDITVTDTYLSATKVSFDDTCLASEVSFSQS
# Chain of Galactokinase (Homo sapiens) (P51570 whole entry, looked up): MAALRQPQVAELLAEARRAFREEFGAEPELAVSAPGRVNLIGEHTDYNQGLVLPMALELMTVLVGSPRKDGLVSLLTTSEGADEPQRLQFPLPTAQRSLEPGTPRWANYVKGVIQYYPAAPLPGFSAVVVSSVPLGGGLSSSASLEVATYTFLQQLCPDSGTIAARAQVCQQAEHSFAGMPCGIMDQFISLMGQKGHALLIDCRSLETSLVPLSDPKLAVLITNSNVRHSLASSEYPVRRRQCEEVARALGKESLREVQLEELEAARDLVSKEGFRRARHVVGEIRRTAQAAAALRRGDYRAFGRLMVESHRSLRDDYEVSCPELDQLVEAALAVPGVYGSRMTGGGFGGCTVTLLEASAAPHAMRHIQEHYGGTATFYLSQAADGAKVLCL
smiles,measurement,setting,value
O=C1c2ccccc2C(=O)c2cc(S(=O)(=O)N(CCO)CCO)ccc21,activity,[1],-23%
same,"activity change, negative = inhibition",[2],2.27%
same,activity,[3],-1.51%
same,activity,[4],-73.8%
Nc1nc(Cl)nc2c1ncn2[C@@H]1O[C@H](CO)[C@H](O)[C@H]1O,outcome,[5],inactive
same,Potency,[6],11.2 µM (active)
same,Potency,[7],7.08 µM (active)
same,Potency,[8],inactive
same,outcome,[9],inactive
same,outcome,[10],inactive
same,Potency,[11],5.22 µM (active)
same,outcome,[12],inactive
same,outcome,[13],inactive
same,activation,[14],1.31% (inactive)
same,outcome,[15],inactive
same,Potency,[16],inactive
same,Potency,[17],inactive
Cc1ccc(C2Nc3c(ccc(C(=O)O)c3C)C3C=CCC32)cc1 (centres undefined),activity,[1],-3.41%
same,Potency,[2],inactive
same,activity,[3],-1.48%
same,activity,[4],-1.34%
Cc1ccc(CN2C(=O)c3ccc(-c4ccco4)n3CC2(C)C(=O)NCc2ccc(Cl)cc2)cc1 (centres undefined),activity,[1],0%
same,Potency,[2],inactive
same,activity,[3],-6.21%
same,activity,[4],1.57%
COc1cncc(Nc2ncc(-c3ccccc3OC)c3c2OCC3)c1,activity,[1],0.728%
same,"activity change, negative = inhibition",[2],2.22% [at 85.7 µM]
same,activity,[3],-19.7%
same,activity,[4],0.675%

# Source: PubChem BioAssay (NCATS)
